In the library only some 4.4% were active in any assay of this set; here they are far more common.
USP1-UAF1 inh = inhibitors of human USP1/UAF1 deubiquitinase; O94782; recombinant USP1/UAF1, Ub-Rhodamine cleavage fluorescence; Potency, µM (highest dose often 57.1 µM), inactives show at the top dose activity change, negative = inhibition, hits mostly inhibitors; hit rate 0.23% among 390,000; active = well fitted inhibition curve with a large enough effect; also: potency is read from the fitted curve at half-maximal effect; % is scaled to controls: 0 for no effect and ±100 for the full control effect; nearly all actives have a fitted effect of over 60% in size
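USP1/UAF1 complex at 1 nM was preincubated with compound for 15 min at room temperature, then Ub-Rho substrate (150nM final) was added. Fluorescence (480/540 nm) was read kinetically, 6 reads every 60 seconds.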
TRHR ag = activates the human TRH receptor; P34981; TRHR cells, calcium flux fluo-8, FDSS agonist mode; activation, % at 2 µM; hit rate 0.18% among 360,000; also: 0% is about no effect
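Agonist-mode FDSS calcium read (Ex 480/Em 530, 1 s cycles) in 1536-well TRHR cells with fluo-8 dye, after 10-cycle baseline and 23 nL compound addition; TRH at EC20 (10 nM final) added afterwards for the enhancer phase.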
TRHR PAM = allosterically enhances the human TRH receptor; TRHR cells, fluo-8 calcium fluorescence, EC20 TRH enhancement; enhancement, % at 2 µM; hit rate 0.66% among 360,000; in the data active = enhancement above about 30%; also: 0% is about no effect
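TRHR-expressing cells loaded with fluo-8 calcium dye were read kinetically (ex 480/em 530) during compound addition, then stimulated with an EC20 of TRH (10 nM final). Enhancement of the Gq-mediated intracellular calcium response was scored.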
D1 antag = antagonists of human D1 dopamine receptor. P21728. HEK293 TREx D1 cells, calcium flux, dopamine EC80; hits give low values. activity change, negative = inhibition, % at 10 µM. hit rate 3.2% among 360,000. AID 504652; in the data active = activity change below about -30%; also: % is scaled to controls: 0 for no effect and ±100 for the full control effect
Target sequence (P21728 whole entry, looked up): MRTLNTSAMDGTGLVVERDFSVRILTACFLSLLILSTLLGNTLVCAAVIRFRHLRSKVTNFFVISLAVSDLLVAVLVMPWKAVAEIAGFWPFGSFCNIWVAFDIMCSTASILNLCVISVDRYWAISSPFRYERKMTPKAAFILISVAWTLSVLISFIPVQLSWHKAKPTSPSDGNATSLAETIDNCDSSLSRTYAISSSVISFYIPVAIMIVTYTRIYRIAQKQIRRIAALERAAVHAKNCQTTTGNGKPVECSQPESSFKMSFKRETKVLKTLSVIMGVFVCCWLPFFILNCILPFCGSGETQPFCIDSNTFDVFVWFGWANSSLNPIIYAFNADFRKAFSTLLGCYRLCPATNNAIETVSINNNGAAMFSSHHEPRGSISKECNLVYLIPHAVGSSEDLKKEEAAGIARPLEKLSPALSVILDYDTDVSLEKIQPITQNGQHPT
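Allosteric or orthosteric antagonism assessed as attenuation of the calcium response to EC80 dopamine, added 180 s after compound, in induced HEK293 Trex D1 cells loaded with no-wash calcium dye.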
D1 agonist = activates the human D1 dopamine receptor | P21728 | HEK293 T-REx D1 cells, calcium flux, agonist mode | activation, % at 2 µM | hit rate 1% among 360,000; also: 0% is about no effect
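Agonism was scored from calcium flux recorded over 180 s (1 read/s) after pintool compound addition, following a 10-cycle baseline. Cells were inducible force-coupled HEK293 TREx D1, plated overnight at 30 C and loaded with no-wash calcium dye.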
D1 potentiator = enhances dopamine response at the human D1 receptor; P21728; HEK293 TREx D1 cells, calcium flux, dopamine EC20 potentiation; potentiation, % at 10 µM; hit rate 0.036% among 360,000; in the data active = potentiation above about 30%; also: 0% is about no effect
Starred values were filed as active, the others as inactive; ? = inconclusive; . = not tested or not shown; [ ] = remark or other dose. Rule as the data show it, unless noted: active = activation above about 30%; inactive = the rest.

SMILES | USP1-UAF1 inh | TRHR ag | TRHR PAM | D1 antag | D1 agonist | D1 potentiator
Cn1c(Oc2ccc(Cl)cc2)nc2c1c(=O)n(Cc1ccc(F)cc1)c(=O)n2C | -13% | 0 | -10 | -29 | 4 | 5
COc1ccc(NS(=O)(=O)c2c(C)n(C)c(=O)n(C)c2=O)cc1OC | ? | 0 | -1 | -31* | 0 | 0
COc1ccccc1-n1cnc2cc(NS(=O)(=O)c3ccc(Br)cc3)ccc21 | -22% | 0 | -25 | -39* | 3 | -9
Cc1[nH]c2ccccc2c1SCC(=O)N1CCC(C)CC1 | -26% | -1 | 0 | -49* | 0 | -3
O=C(N/N=C/c1sc(=O)[nH]c1-[n+]1ccc2ccccc2c1)c1ccccc1[O-] | -13% | 14 | -1 | -10 | 34* | -2
CCCCN(C)CCNC(=O)Cn1ncc2c3ccccc3n(CCC)c2c1=O | -16% | 0 | 31* | 0 | 0 | 6
O=C(CC1N=C2c3ccccc3N=C(SCc3ccccc3Cl)N2C1=O)NCCc1ccccc1 (configuration not stated) | ? | 0 | 5 | 19 | 4 | 2
Cc1ccc(S(=O)(=O)N(CC(=O)N2CCOCC2)c2ccccc2F)cc1 | -13% | 0 | -10 | -2 | -4 | -4
O=C(CN1N=C(c2ccccc2)CCC1=O)NCc1ccc(F)cc1Cl | 16% | 0 | 11 | -9 | -2 | -1
COCCNc1ccnc2c(Cl)cccc12 | -14% | 0 | -3 | -5 | 4 | -3
CN(Cc1ccccc1)S(=O)(=O)c1ccc(S(=O)(=O)N(Cc2ccc(F)cc2)C2CCCC2)cc1 | -20% | 0 | -4 | . | -3 | -2
COc1ccc2c(C)c(CCC(=O)NCc3ccc(Cl)cc3)c(=O)oc2c1C | -19% | 0 | 0 | -13 | 4 | -2
Cc1cccc2sc(N(CCN(C)C)C(=O)C3CCN(S(=O)(=O)c4cccs4)CC3)nc12 | -12% | 0 | 5 | 24 | 39* | -5
COC(=O)c1cc2c(=O)c3ccccc3oc2nc1/C=C/N(C)C | ? | 35* | -2 | 1 | 76* | -2
COc1ccc(-c2noc(CCC(=O)NCCCN3CCN(c4ccccc4F)CC3)n2)cc1 | -5% | 0 | -2 | -56* | 31* | -17
COc1ccccc1N1CCN(C(=O)c2ccc3[nH]c4c(c3c2)CC(C)CC4)CC1 (configuration not stated) | -8% | 0 | 3 | -57* | 0 | -3
OC(CNCCc1ccc(C(F)(F)F)cc1)COc1ccc2ccccc2c1 (configuration not stated) | -16% | 5 | -1 | 10 | 106* | 7
CCOC(=O)C1=C(CC)OC(N)=C(C#N)C1c1ccc(OC)c(C)c1OC (configuration not stated) | -9% | 7 | -3 | -8 | 26 | -2
O=C(Nc1nc2ccc(F)cc2s1)C1CC(=O)N(c2ccc3c(c2)OCCO3)C1 (configuration not stated) | -23% | 0 | -5 | -16 | 8 | -6
CNc1cccccc1=S | -26% | -1 | 6 | -56* | 0 | 1
CCOC(=O)N1CCN(c2ccc(S(=O)(=O)N3CCOCC3)cn2)CC1 | -12% | . | . | . | . | .
O=C(NCCc1ccc(Cl)cc1)c1cccs1 | -4% | -1 | 1 | -33* | 1 | 0
Cc1ccc(NC(=O)C2CCN(c3cc(C)nc4c(-c5ccc(Cl)cc5)c(C)nn34)CC2)c(C)c1 | -26% | 0 | 4 | 12 | 1 | 2
COc1ccccc1C1=CC(=O)C[C@H](c2ccc(Cl)cc2)C1 | -19% | 1 | -4 | -36* | 12 | -5
COC(=O)c1ccc(NC(=O)C(=O)c2c[nH]c3ccccc23)cc1 | -14% | 0 | 7 | -7 | -1 | -8

Screening data: PubChem BioAssay, National Center for Advancing Translational Sciences (NCATS)
